Reference: PubChem BioAssay AID1159580 (chemical genetic matrix, 2015)
Values joined by “and” are separate entries in the source; they are usually repeats but may differ in a detail not shown here. Identical values can stand only once. In all, about 5,500 compounds went through this assay and about 2,000 (36%) were called active. Roughly 18% stayed inconclusive and do not appear here. Cut-off read from the data, not from the text of the source: active = normalized growth mostly below about 0.91 (no sharp cut-off); inconclusive = no clear call, values can overlap the other calls; inactive = mostly above about 0.92. This is one part of the list.

Assay: chemical genetic growth profiling, strain panel (AID 1159580);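 note: tested at 20 µM; growth read once vehicle control cultures reached saturation at 30 °C; 1 = growth at the plate median or of vehicle wells; lower values mean less growth of the strain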
Conditions: S. cerevisiae deletion strains, growth OD

Measured: normalized growth

CC(NC(C)(C)C)C(=O)c1cccc(Cl)c1 (stereo not given)
inactive: locus YAL013W, strain DEP1, active compounds read low 1.01 | locus YAL021C, strain ccr4, active compounds read low 1.02 | locus YAL026C, strain drs2, active compounds read low 1 | locus YAL030W, strain snc1, active compounds read low 0.998 | locus YAL040C, strain CLN3, active compounds read low 0.958 | locus YBL061C, strain skt5, active compounds read low 0.993 | locus YBR009C, strain hhf1, active compounds read low 1 | locus YBR021W, strain FUR4, active compounds read low 0.995 | locus YBR023C, strain chs3, active compounds read low 0.996 | locus YBR171W, strain sec66, active compounds read low 0.996 | locus YBR229C, strain ROT2, active compounds read low 1 | locus YBR231C, strain swc5, active compounds read low 1 | locus YBR279W, strain paf1, active compounds read low 0.998 | locus YCL011C, strain gbp2, active compounds read low 1 | locus YCL016C, strain dcc1, active compounds read low 0.995 | locus YCL029C, strain bik1, active compounds read low 1.05 | locus YCL061C, strain MRC1, active compounds read low 0.994 | locus YCL069W, strain vba3, active compounds read low 0.994 | locus YCR088W, strain abp1, active compounds read low 1 | locus YDL005C, strain med2, active compounds read low 0.993 | locus YDL035C, strain GPR1, active compounds read low 1.01 | locus YDL040C, strain nat1, active compounds read low 0.994 | locus YDL074C, strain BRE1, active compounds read low 0.988 | locus YDL101C, strain DUN1, active compounds read low 1.02 | locus YDL134C, strain PPH21, active compounds read low 1 | locus YDL185W, strain tfp1, active compounds read low 1.02 | locus YDL192W, strain arf1, active compounds read low 1.03 | locus YDR001C, strain nth1, active compounds read low 1.01 | locus YDR069C, strain doa4, active compounds read low 1 | locus YDR101C, strain arx1, active compounds read low 1.03 | locus YDR137W, strain rgp1, active compounds read low 1 | locus YDR150W, strain NUM1, active compounds read low 1.01 and 0.976 | locus YDR159W, strain sac3, active compounds read low 0.997 | locus YDR162C, strain NBP2, active compounds read low 1.01 | locus YDR195W, strain ref2 0.989 | locus YDR297W, strain sur2, active compounds read low 1 | locus YDR318W, strain mcm21, active compounds read low 1.02 | locus YDR334W, strain swr1, active compounds read low 0.986 | locus YDR335W, strain msn5, active compounds read low 1 | locus YDR363W, strain ESC2, active compounds read low 1.02 | locus YDR388W, active compounds read low 1.02 | locus YDR392W, strain spt3, active compounds read low 0.978 | locus YDR502C, strain sam2, active compounds read low 1.04 | locus YEL003W, strain gim4, active compounds read low 1 | locus YEL037C, strain rad23, active compounds read low 1 | locus YEL061C, strain CIN8 (second series), active compounds read low 1 | locus YEL061C, strain CIN8, active compounds read low 1.01 | locus YER002W, strain NOP16, active compounds read low 0.979 | locus YER015W, strain faa2, active compounds read low 1 | locus YER016W, strain bim1, active compounds read low 1 | locus YER110C, active compounds read low 1.05 | locus YER111C, strain swi4, active compounds read low 0.987 | locus YER155C, strain BEM2 (second series), active compounds read low 1.01 | locus YER155C, strain BEM2, active compounds read low 1 | locus YER167W, strain BCK2, active compounds read low 1.01 | locus YFR010W, strain ubp6, active compounds read low 1 | locus YGL078C, strain dbp3, active compounds read low 1 | locus YGL086W, strain mad1, active compounds read low 1 | locus YGL167C, strain pmr1, active compounds read low 0.991 | locus YGL173C, strain kem1, active compounds read low 0.977 | locus YGL227W, strain vid30, active compounds read low 0.992 | locus YGL240W, strain doc1, active compounds read low 1.02 | locus YGL248W, strain PDE1, active compounds read low 1.01 | locus YGL253W, strain hxk2, active compounds read low 0.992 | locus YGR078C, strain PAC10, active compounds read low 1.01 | locus YGR135W, strain pre9, active compounds read low 1.02 | locus YGR229C, strain SMI1, active compounds read low 0.999 | locus YGR252W, strain gcn5, active compounds read low 0.989 | locus YHR013C, strain ard1, active compounds read low 0.976 | locus YHR027C, strain rpn1, active compounds read low 0.996 | locus YHR030C, strain SLT2, active compounds read low 1.01 and 1 | locus YHR079C, strain IRE1 (second series), active compounds read low 1.02 | locus YHR079C, strain IRE1, active compounds read low 0.999 | locus YHR094C, strain hxt1, active compounds read low 1.02 | locus YHR129C, strain ARP1, active compounds read low 1.02 | locus YHR142W, strain chs7, active compounds read low 1 | locus YHR200W, strain rpn10, active compounds read low 1.02 | locus YIL066C, strain RNR3, active compounds read low 1.01 | locus YIL073C, strain SPO22, active compounds read low 1.07 | locus YIL125W, strain kgd1, active compounds read low 1.02 | locus YIR030C, strain dcg1, active compounds read low 1.04 | locus YJL092W, strain hpr5, active compounds read low 0.995 | locus YJL095W, strain BCK1 (second series), active compounds read low 0.997 | locus YJL095W, strain BCK1, active compounds read low 1.01 and 0.995 | locus YJL115W, strain asf1, active compounds read low 0.996 | locus YJL129C, strain trk1, active compounds read low 1.01 | locus YJL134W, strain LCB3, active compounds read low 1.01 | locus YJL154C, strain vps35, active compounds read low 1.01 | locus YJL164C, strain tpk1, active compounds read low 1 | locus YJL166W, strain qcr8, active compounds read low 0.993 | locus YJL168C, strain set2, active compounds read low 1.02 | locus YJL187C, strain SWE1 (second series), active compounds read low 1.02 | locus YJL187C, strain SWE1, active compounds read low 0.996 | locus YJR043C, strain POL32, active compounds read low 1 | locus YJR066W, strain TOR1, active compounds read low 0.969
